# Measurements taken from the supplement of paper PMC12340641.
# Counter-ions that a name gives are not always drawn.
# Columns and labels:
# [1] = biological target: IKZF1 (dCK*-IKZF1 fusion in HEK293FT) (UniProt Q13422); experiment: inhibition of IKZF1 HTRF signal (DMSO = 0%, pomalidomide 10 uM = 100%); higher = lower IKZF1 protein level; conditions: compound concentration: 5 uM, overnight (~20 h)
# Summary of the method: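 Compound was tested at 5 μM in single wells on HEK293FT cells (2000/well, 384-well) stably carrying an IKZF1 fusion, overnight at 37 °C. Total IKZF1 was measured in lysates with a commercial HTRF antibody kit as the background-subtracted 665/620 nm time-resolved FRET ratio. The reported figure is percent inhibition of IKZF1 signal, scaled per plate between vehicle and a reference degrader. The vehicle anchor was 0% and the degrader anchor 100%.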
# HEK293FT dCK*-only = experiment: relative growth in counter assay (no AraC = 100%, AraC + DMSO = 0%); higher = more growth rescue independent of IKZF1; conditions: compound concentration: 5 uM; AraC concentration: 0.3 uM; overnight pretreatment + 4 days AraC
# Summary of the method: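 For this counter assay, relative growth was normalised on each plate to two kinds of reference wells. HEK293FT cells expressing only an engineered kinase construct (300/well, 384-well) were treated with 5 μM compound 2 h after seeding, then after overnight at 37 °C with a nucleoside suicide substrate at 0.3 μM plus medium for 4 days. On day 5, Hoechst 33342-stained nuclei were counted by imaging, taking wells without suicide substrate as 100% and substrate plus vehicle as 0%.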
# HEK293FT dCK*-IKZF1 = experiment: relative growth recovery (pomalidomide 10 uM = 100%, DMSO = 0%); higher = more growth rescue (IKZF1 fusion degradation); conditions: compound concentration: 5 uM; AraC concentration: 0.3 uM; overnight pretreatment + 4 days AraC
# Summary of the method: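 HEK293FT cells stably expressing an engineered deoxycytidine kinase–IKZF1 fusion were seeded at 300 per well in 384-well plates and given 5 μM compound 2 h later. After overnight incubation at 37 °C, a nucleoside suicide substrate at 0.3 μM was added with medium for 4 days, and on day 5 Hoechst 33342-stained nuclei were counted by whole-well imaging. Growth recovery was normalised per plate between a reference degrader and vehicle, set to 100% and 0% respectively, and the values are means of duplicates run on different days.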
# Sequence of IKZF1 (dCK*-IKZF1 fusion in HEK293FT) (Q13422 whole entry, looked up, the tested form may be a part): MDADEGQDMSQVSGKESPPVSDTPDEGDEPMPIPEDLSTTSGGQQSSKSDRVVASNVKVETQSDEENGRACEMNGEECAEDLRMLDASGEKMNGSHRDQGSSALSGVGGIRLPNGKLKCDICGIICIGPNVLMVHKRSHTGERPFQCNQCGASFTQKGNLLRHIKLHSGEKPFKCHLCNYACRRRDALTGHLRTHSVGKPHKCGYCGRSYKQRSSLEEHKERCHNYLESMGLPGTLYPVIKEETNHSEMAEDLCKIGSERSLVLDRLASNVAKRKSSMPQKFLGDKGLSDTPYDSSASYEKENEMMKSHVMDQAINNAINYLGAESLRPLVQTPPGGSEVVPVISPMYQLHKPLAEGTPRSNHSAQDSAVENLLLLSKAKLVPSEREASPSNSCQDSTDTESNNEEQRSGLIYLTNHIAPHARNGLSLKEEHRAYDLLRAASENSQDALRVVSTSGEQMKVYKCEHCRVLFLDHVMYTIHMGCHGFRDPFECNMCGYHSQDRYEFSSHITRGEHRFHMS
Structure (SMILES),inhibition of IKZF1 HTRF signal [1] [%],relative growth in counter assay (HEK293FT dCK*-only) [%],relative growth recovery (HEK293FT dCK*-IKZF1) [%]
NC(=O)N/N=C/c1ccc(Oc2ccc(F)cc2)cc1,-35,2.45,-1.07
CN1CCC[C@@H]1CCO[C@](C)(c1ccccc1)c1ccc(Cl)cc1,-21.3,6.03,-3.56
O=C(/C=C/c1ccc(O)c(O)c1)c1ccc(O)cc1O [Butein],8.77,-27.3,-8.42
CCn1c(=O)[nH]c2ccccc21,-34.6,-8.57,0.15
Oc1c(Br)cc(Br)c2cccnc12,1.09,-4.45,-2.54
CN(C)CCCN1c2ccccc2Sc2ccccc21,-35.6,5.27,-2.24
C(=C\c1ccccc1)/CN1CCN(C(c2ccccc2)c2ccccc2)CC1,-25.9,-3.15,1.06
Cc1ccc2c(=O)c3ccccc3n(CCCN)c2c1C,-12.2,-35.5,-14.4
CN(CC3)C[C@@H](O)[C@H]3[C@]1=C(OC(C4=CC=CC=C4Cl)=CC2=O)C2=C(O)C=C1O [alvocidib],-30.5,-35.2,-12.5
Cc1cc(C(C)(C)CC(C)(C)C)ccc1OCCOCC[N+](C)(C)Cc1ccccc1,-17.4,-4.05,5.47
CSc1ccc2c(c1)N(CCC1CCCCN1C)c1ccccc1S2 (centres undefined),-29,7.95,-4.45
Cc1cc(N2CCCCC2)nc2ccccc12,-32,-2.77,-1.01
CC(C)(C)C1=CC=C(CN(C)[C@H](C(N[C@H]([C@](NC(C)(C)C)=O)CC2=CC=C(OCC3=CC=CC=C3)C=C2)=O)CC(C)C)C=C1,-24.5,1.14,-2.38
C[C@H](NCc1ccc(OCc2ccccc2F)cc1)C(N)=O [priralfinamide],-24,-0.94,-2.81
O=C(c1cc(S(=O)(=O)Nc2ccccc2F)c(F)cc1Cl)N1CCN2CCC[C@@H]2C1,-26,-1.66,-3.52
COc1ccc(NC(=O)c2ccc(-c3ccc(-c4noc(C)n4)cc3C)cc2)cc1N1CCN(C)CC1,-35.8,-19.7,1.76
CC(C)(C)CC(C)(C)c1ccc(OCCOCC[N+](C)(C)Cc2ccccc2)cc1,16,-7.09,-0.695
C[C@@H]1CC(=O)c2c(ccc3c2C(=O)c2cccc(O)c2C3=O)C1 [ochromycinone],14.5,6.7,-2.08
CC[C@@]1(O)C(=O)OCc2c1cc1n(c2=O)Cc2cc3cc(O)ccc3nc2-1 [10-Hydroxycamptothecin],38.4,-34,-13.2
CC1(S(=O)(=O)[O-])CC(=O)c2ccccc2C1=O (centres undefined) [menadione-bisulfite],9.55,-12.2,-7.9
O=C(Nc1ccc(S(=O)(=O)Nc2ccccc2Cl)c(Cl)c1)c1ccccn1,25.4,1.67,-1.18
CNCC(O)c1ccc(O)c(O)c1 (racemic) [DL-Adrenaline],10.3,-3.86,-4.26
CCCCC(CC)C/N=C(\N)N/C(N)=N/CCCCCC/N=C(\N)N/C(N)=N/CC(CC)CCCC (centres undefined) [Alexidine dihydrochloride],63.4,-34.4,-13.3

Structure (SMILES),inhibition of IKZF1 HTRF signal [1] [%],relative growth in counter assay (HEK293FT dCK*-only) [%],relative growth recovery (HEK293FT dCK*-IKZF1) [%]
CC(=O)c1ccc(S(=O)(=O)NC(=O)NC2CCCCC2)cc1,-56.1,5.07,1.03
c1ccc2c(c1)CCC[C@H]2Nc1nc2ccccc2[nH]1,-34.6,-1.81,-0.405
Cc1ccccc1N=Nc1ccc(N=Nc2c(O)ccc3ccccc23)c(C)c1 [Solvent Red 24],13.9,-1.17,-0.495
"O=C(CCCCCCC(=O)Nc1ccccc1)NO [Vorinostat (SAHA, MK0683)]",-29.5,-30.5,-11.6
CC[N+](CC)(CC)CC(=O)Nc1c(C)cccc1C,-32.9,-2.01,-0.165
O=c1[nH]c(=O)n([C@H]2C[C@H](O)[C@@H](CO)O2)cc1F,-24.3,-31.1,-9.89
c1cncc(CN2CCC(n3ncc4c(N5CCOCC5)nc(-c5ccc6[nH]ccc6c5)nc43)CC2)c1,30.4,-26.4,-11.3
Clc1ccc(COC(Cn2ccnc2)c2ccc(Cl)cc2Cl)cc1 (centres undefined),-29.1,1.65,0.49
COc1ccccc1NC(=O)OCC1CCN(C(=O)OC(C)(C)C)CC1,-21.9,-0.54,0.27
CC[C@@]1(O)C(=O)OCc2c1cc1n(c2=O)Cc2c-1nc1cc(F)c(C)c3c1c2[C@@H](N)CC3.CS(=O)(=O)O [Exatecan Mesylate],-4.98,-35.8,-15.4
CO[C@H]1O[C@@H]2O[C@@]3(C)CC[C@H]4[C@H](C)CC[C@@H]([C@H]1C)[C@@]24OO3 [Artemether],-2.04,-7.46,-4.6
CSCC1CN(/N=C/c2ccc([N+](=O)[O-])o2)C(=O)O1 (centres undefined) [Nifuratel],-39.4,-3.74,-1.79
Oc1c(Cl)cc(Cl)c(Cl)c1Cc1c(O)c(Cl)cc(Cl)c1Cl [Hexachlorophene],-78.9,0.51,-1.27
COc1ccc(-c2ccc3c(N4CCOC[C@@H]4C)nc(N4CCOC[C@@H]4C)nc3n2)cc1CO,50,-33.9,-13.8
O=C1c2ccccc2-c2n[nH]c3cccc1c23 [pyrazolanthrone],-38.5,-9.29,-5.03
COC(=O)Nc1nc2cc(C(=O)c3ccccc3)ccc2[nH]1 [Mebendazole],9.13,-30.6,-10.7
COc1cc([C@@H]2c3cc4c(cc3[C@@H](O[C@@H]3O[C@@H]5COC(c6cccs6)O[C@H]5[C@H](O)[C@H]3O)[C@H]3COC(=O)C23)OCO4)cc(OC)c1O (some centres undefined) [Teniposide],-45.1,-34.3,-12.5
CCc1c2c(nc3ccc(OC(=O)N4CCC(N5CCCCC5)CC4)cc13)-c1cc3c(c(=O)n1C2)COC(=O)[C@]3(O)CC [Irinotecan HCl],-17.6,-35.4,-15.1
CC(C)(N)c1nc(-c2ccc(OC(F)(F)F)cc2)c[nH]1,-29.8,5.76,-3.6
CN1C(=O)CC(C)(c2ccccc2)C1=O (centres undefined),19.8,7.33,3
Cc1ncsc1-c1ccc(CNC(=O)[C@@H]2C[C@@H](O)CN2C(=O)[C@@H](NC(=O)COCCOCCOCCOc2ccc(-c3ccc4ncnc(Nc5ccc(OCc6cccc(F)c6)c(Cl)c5)c4c3)cc2)C(C)(C)C)cc1,13.3,18,4.09
O=C(CCCCCCC(=O)NO)NO,-47.9,-7.76,-0.655
Oc1cc(O)cc(/C=C/c2ccc(O)c(O)c2)c1 [piceatannol],6.73,-9.71,-2.98

Structure (SMILES),inhibition of IKZF1 HTRF signal [1] [%],relative growth in counter assay (HEK293FT dCK*-only) [%],relative growth recovery (HEK293FT dCK*-IKZF1) [%]
NC(=O)Nc1sc(-c2ccc(F)cc2)cc1C(N)=O,-33.5,-26.8,-9.27
O=C(O)C(O)Cc1ccc(O)c(O)c1 (centres undefined) [Sodium Danshensu],-50.2,0.01,-0.76
CC[C@]1(O)C[C@H]2CN(CCc3c([nH]c4ccccc34)[C@@](C(=O)OC)(c3cc4c(cc3OC)N(C)[C@H]3[C@@](O)(C(N)=O)[C@H](O)[C@]5(CC)C=CCN6CC[C@]43[C@@H]65)C2)C1 [Vindesine Sulfate],-14,-34.3,-11.6
COc1cccc2c(O)c3c(O)c4c(c(O)c3c(O)c12)=C(O[C@H]1C[C@H](N)[C@H](O)[C@H](C)O1)C[C@](O)(C(=O)CO)C=4 [Doxorubicin HCl],40.1,-34.4,-13.4
Nc1cccc2c1C(=O)N(C1CCC(=O)NC1=O)C2=O (centres undefined) [Pomalidomide],92.7,2.03,81.4
O=c1[nH]c(=O)n([C@H]2C[C@H](O)[C@@H](CO)O2)cc1F [Floxuridine],14.5,-29.6,-9.7
Cc1c(-c2ccccc2F)[nH]c(N)c1C#N,-50.1,0.99,0.445
C=CC(=O)Nc1cccc(Oc2nc(Nc3ccc(N4CCN(C)CC4)cc3)nc3ccsc23)c1 [Olmutinib],-18.2,-23.3,-7.07
CC[C@@]1(O)C(=O)OCc2c1cc1n(c2=O)Cc2cc3c(N)cccc3nc2-1 [9-aminocamptothecin],31.3,-33.7,-12.4
CC(=C\c1ccc(Cl)cc1)/C(C)=N/O,-25.6,-1.62,-3.61
CNC[C@H](O)c1ccc(O)c(O)c1,-26.9,-15.6,-7
O=C(OC)C1=C(C)NC(C)=C([N+]([O-])=O)[C@H]1[C@]2=CC=CC=C2C(F)(F)F,-26.8,0.45,-0.325
CC(C)c1ccc(-c2cc(=O)c3ccccc3o2)cc1,-25.6,-5.2,0.225
COC(=O)Nc1nc2ccc(S(=O)c3ccccc3)cc2[nH]1 (centres undefined),5.34,-12.6,-3.6
O=C1C=Cc2cc(Br)ccc2C1=O [bonaphthone],23,1.29,-2.85
CCN(CC)CCCC(C)Nc1ccnc2cc(Cl)ccc12 (centres undefined) [Chloroquine Diphosphate],-13.4,1.31,0.365
COCC(=O)O[C@]1(CCN(C)CCCc2nc3ccccc3[nH]2)CCc2cc(F)ccc2[C@@H]1C(C)C [mibefradil],-3.89,-13.3,-3.87
NC(=O)C(c1ccccc1)(c1ccc(F)cc1)c1ccc(F)cc1 [Senicapoc],-28.5,2.14,-0.855
O=C(O)c1ccccc1Nc1ccc(CCc2ccc(Cl)c(Cl)c2)cc1,-23.6,8.33,0.125
O=C1c2c(O)ccc(O)c2C(=O)c2c(NCCNCCO)ccc(NCCNCCO)c21,5.77,-35.5,-13.7
Cc1ccccc1/N=N/c1ccc(NC(=O)c2ccnn2C)c(C)c1,-27,-9.17,-0.005
Clc1ccccc1C(c1ccccc1)(c1ccccc1)n1ccnc1,-36.9,5.96,2.19
